Bioassay records: PubChem BioAssay, NMMLSC
Only some compounds are listed: those with a hit (about 2.9% of all), similar ones and a draw of the others.
MEKK3 PB1 HTS – raises or lowers MEK5 binding to the human MEKK3 PB1 domain. Q99759. bead-based flow cytometry, Alexa488-MEK5 binding to MEKK3; actives lie on both sides; 0 = blocked by unlabeled MEK5, 100 = vehicle. binding response (% of control), % at 10 µM. 1.4% of 290,000 active. AID 1529;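 active = binding response more than 3 SD above or below the average of its plate-row segment, actives on both sides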;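 note: Alexa488 bead fluorescence after subtracting the streptavidin-only scavenger bead signal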
Target sequence (Q99759 whole entry, looked up, the tested form may be a part): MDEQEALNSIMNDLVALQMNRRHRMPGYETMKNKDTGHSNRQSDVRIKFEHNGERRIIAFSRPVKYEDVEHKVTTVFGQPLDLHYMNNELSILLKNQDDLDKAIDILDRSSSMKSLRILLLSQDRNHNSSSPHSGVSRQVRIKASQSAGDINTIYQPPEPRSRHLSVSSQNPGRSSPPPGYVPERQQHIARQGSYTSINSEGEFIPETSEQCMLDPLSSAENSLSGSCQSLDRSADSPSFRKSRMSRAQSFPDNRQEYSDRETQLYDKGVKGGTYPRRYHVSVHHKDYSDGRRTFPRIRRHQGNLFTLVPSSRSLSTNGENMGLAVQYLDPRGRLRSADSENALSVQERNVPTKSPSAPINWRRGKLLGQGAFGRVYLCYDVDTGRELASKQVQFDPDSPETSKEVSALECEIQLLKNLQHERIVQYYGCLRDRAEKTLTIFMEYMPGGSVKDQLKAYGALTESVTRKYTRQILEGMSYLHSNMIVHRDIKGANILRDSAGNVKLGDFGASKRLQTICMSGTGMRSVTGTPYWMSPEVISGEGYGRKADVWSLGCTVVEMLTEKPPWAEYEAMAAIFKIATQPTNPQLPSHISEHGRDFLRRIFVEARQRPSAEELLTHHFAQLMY
GRK2 inh – human GRK2 inhibition via aptamer displacement; P25098; 0.59% of 330,000 active; bead flow cytometry, FAM-aptamer displacement from GRK2; inhibition of aptamer binding, % at 10 µM;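 active = inhibition of aptamer binding above 40%, roughly 3 SD of noise, on plates passing a quality check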;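 note: median bead fluorescence of bound FAM aptamer so fluorescent compounds give negative values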
Beta2AR agonist – activates human beta-2 adrenergic receptor causing internalization; 0.43% of 340,000 active; AID 504454; response, % (no concentration beside the values); P07550; Am2.2-beta2AR cells, FAP receptor internalization, flow cytometry;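 active = response above a set limit, near 3 SD of response in nonfluorescent compounds, cut at about 42% in these data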
MEKK2mut PB1 HTS – signal of MEK5 binding to mutant human MEKK2 PB1 domain; bead flow cytometry, Alexa488-MEK5 binding to MEKK2 mutant; percent response, % at 10 µM; 0.35% of 290,000 active; AID 1530; in the data active = percent response above about 24%, passing the limit was not always enough
MEKK2wt PB1 HTS – raises or lowers MEK5 binding to wildtype human MEKK2 PB1 domain; Q9Y2U5; bead flow cytometry, Alexa488-MEK5 binding to MEKK2 WT; actives lie on both sides; binding response (% of control), % at 10 µM; 1.1% of 290,000 active; AID 1531; in the data active = binding response below about 67% or above about 130%
* marks the source's active call; other numbers are inactive results; · = no result given; [ ] = another dose, or the depositor's remark.

SMILES | MEKK3 PB1 HTS | GRK2 inh | Beta2AR agonist | MEKK2mut PB1 HTS | MEKK2wt PB1 HTS
Cc1nnc(N/N=C\c2ccc(-c3cccc(C(=O)O)c3)o2)n1N | 97.0 | 88.0* | -5.1 | -3.0 | 98.0
COc1ccc(C=C2C=C(C(C)(C)C)C(=O)C(C(C)(C)C)=C2)cc1OC | 82.0 | 13.0 | 76.1* | -6.0 | 72.0
COc1ccccc1-c1cc(C(F)(F)F)nc(S(C)(=O)=O)n1 | · | 1.0 | 58.0* | · | ·
CS(=O)(=O)Nc1cccc(C2=NN(S(C)(=O)=O)C(c3ccccc3)C2)c1 (configuration not stated) | 104.0 | 0.0 | 4.6 | 37.0 | 23.0*
Cc1ccc2c(c1)C(=O)N1[C@H]3c4ccccc4OC[C@@H]3[C@H](c3ccccc3)[C@]1(C)C(=O)N2 | · | 93.0* | 5.7 | · | ·
Cc1ccc(S(=O)(=O)N(C)C)cc1NC(=O)C1CCCCN1S(=O)(=O)c1ccccc1 (configuration not stated) | · | 0.0 | -3.1 | · | ·
COc1cc2[nH]c(=O)n3nc(-c4ccccc4)nc3c2cc1OC | 102.0 | 0.0 | 16.4 | 3.0 | 99.0
CC(C)/C=C/C(=O)N1CCCC(N2CCN(c3ccccc3F)CC2)C1 (configuration not stated) | 102.0 | 0.0 | -5.0 | 2.0 | 102.0
O=C(O)c1cccnc1Sc1ccccc1Cl | 97.0 | 3.0 | 7.2 | 9.0 | 29.0*
O=c1oc2ccccc2c(O)c1/C=C1\C=Nc2ccccc21 | 99.0 | 0.0 | 48.0* | 1.0 | 92.0
C=CCOc1ccc(CN(C)CC(O)COc2cccc3ccccc23)cc1 (configuration not stated) | 107.0 | 0.0 | 16.8 | 14.0 | 142.0*
CCS(=O)(=O)Nc1cccc(C2=NN(S(=O)(=O)c3ccc(C)cc3)C(c3cccs3)C2)c1 (configuration not stated) | 95.0 | 0.0 | 4.9 | -3.0 | 90.0
CC(=NN=C(C)c1ccc(O)cc1)c1ccc(O)cc1 | · | · | 33.2 | · | ·
O=C(Nc1ccc(Cl)cc1F)C1CCCN(C2=NS(=O)(=O)c3ccccc32)C1 (configuration not stated) | · | · | 2.1 | · | ·
CCc1cc(SC#N)cc(C)c1NC(=O)CCl | 100.0 | 0.0 | 47.2* | -2.0 | 100.0
N#C/C(=C\c1ccc(-c2ccccc2[N+](=O)[O-])o1)C(=O)Nc1nc(-c2cccs2)cs1 | 106.0 | 56.0* | 11.0 | 23.0 | 119.0
CSc1nncc(/C(C)=N\Nc2ccccc2C)n1 | 94.0 | 0.0 | 48.2* | -3.0 | 95.0
COc1cc(C(=O)NNC(=O)/C=C/c2ccco2)cc(OC)c1OC | · | 42.0* | 2.3 | · | ·
C[C@]12c3[nH]c4cc(-c5ccco5)ccc4c3CCN1C(=O)[C@@H](CC(=O)NCc1ccco1)C[C@@H]2C(=O)N1CCCCC1 | · | 8.0 | 3.0 | · | ·
CC(C)(C)c1nnc(NC(=O)Nc2ccc(Cl)cc2)s1 | 98.0 | 0.0 | 7.1 | 2.0 | -4.0*
Cc1ccc(S(=O)(=O)Cc2cc(F)c([N+](=O)[O-])cc2[N+](=O)[O-])cc1 | 105.0 | 3.0 | 28.3 | -1.0 | 111.0
CCCCN(C)C(=O)c1nc2ccccn2c1CN1CCC[C@H]1CO | 111.0 | 3.0 | -8.3 | 11.0 | 105.0
O=S(=O)(c1ccc(F)c(F)c1)N1CCN(CCc2ccccc2)CC1 | 102.0 | 0.0 | 5.0 | 2.0 | 106.0
O=C(CNC(=O)/C=C/c1ccco1)N=Nc1c(O)[nH]c2ccccc12 | 102.0 | 50.0* | 5.0 | 6.0 | 104.0
Cc1nn2c(=O)cc(CSCC(=O)Nc3ccccc3Cl)nc2s1 | 103.0 | 1.0 | -8.3 | 1.0 | 101.0
SMILES | MEKK3 PB1 HTS | GRK2 inh | Beta2AR agonist | MEKK2mut PB1 HTS | MEKK2wt PB1 HTS
Cc1ccc2c(nc3s/c(=C/c4cccs4)c(=O)n32)c1C | · | · | 3.0 | · | ·
Cc1cccc(N(CC(=O)NC(C)(C)C)C(=O)CCC(=O)Nc2nccs2)c1 | 106.0 | 2.0 | 0.1 | 13.0 | 111.0
O=C(C[C@H]1C[C@H](C(=O)N2CCCCC2)[C@@]2(CCc3ccccc3)c3[nH]c4ccc(Cl)cc4c3CCN2C1=O)NCCN1CCOCC1 | · | 0.0 | 2.4 | · | ·
CCCCOc1ccc(C(=O)N/N=C/c2ccc(OCCN3CCCCC3)c(OC)c2)cc1 | 103.0 | 0.0 | 43.3* | 3.0 | 114.0
C#CCOCCOCCOCCNc1nc(N2CCN(C(=O)CCCCCCCCCCNC(=O)[C@H](CCCCN)n3cc(CCO)nn3)CC2)nc(N2CCN(C(=O)CCCCCCCCCCNC(=O)[C@@H]([C@H](C)O)n3cc(C)nn3)CC2)n1 | · | 0.0 | 87.0* | · | ·
COc1ccc([C@H]2CC(=O)C=C(c3cccc(NC(C)=O)c3)C2)cc1 | · | 0.0 | -9.4 | · | ·
COc1ccccc1N(CC(=O)NC1CCCC1)C(=O)CCCC(=O)Nc1ccccn1 | 102.0 | · | 5.5 | -2.0 | 101.0
CC(C)n1ncc2c(C(=O)Nc3cccc(C#N)c3)cc(C3CC3)nc21 | · | 5.0 | 18.8 | · | ·
Cc1cc(C)c(C)c(OCCN2CCOCC2)c1 | 102.0 | 0.0 | -1.4 | 7.0 | 109.0
CC(C)N1CCc2c(sc(NC(=O)c3ccc4ccccc4c3)c2C(N)=O)C1 | 103.0 | 7.0 | -23.1 | 14.0 | 134.0*
CC(=O)Nc1ccc2c(c1)Cc1cc(N3C(=O)C=CC3=O)ccc1-2 | · | · | 44.5* | · | ·
COCCCNC(=O)c1c(N)n(-c2ccccc2)c2nc3ccccc3nc12 | 97.0 | 1.0 | -0.5 | -8.0 | 97.0
COc1cccc(NC(=O)CN(C)C(=O)c2ccc(NC(=O)CC3SC(N4CCCC4)=NC3=O)cc2)c1 (configuration not stated) | · | · | 13.2 | · | ·
Cc1cc(C)nc(NC(=NCCc2c[nH]c3ccccc23)NC(=O)Nc2ccc(Cl)c(Cl)c2)n1 | 109.0 | 0.0 | -4.1 | 47.0 | 49.0*
O=C1/C(=C/c2c[nH]c3ccccc23)CCC/C1=C\c1c[nH]c2ccccc12 | 89.0 | 6.0 | -13.0 | 96.0* | 81.0
Cc1ccc(NC(=O)C2CC2c2ccccc2)c([N+](=O)[O-])c1 (configuration not stated) | 103.0 | 0.0 | 1.3 | 11.0 | 111.0
CCCCN(C(=O)NC(=O)C1=C(N2CCOCC2)/C(=C/c2ccccc2)CC1)S(C)(=O)=O | · | 2.0 | 0.0 | · | ·
Cc1cn(-c2cc(NC(=O)c3ccc(C)c(NC(=O)c4cccc(-c5cn[nH]c(=O)c5)c4)c3)cc(C(F)(F)F)c2)cn1 | 103.0 | 0.0 | 78.1* | -1.0 | 106.0
